Experimental findings from PubChem BioAssay (NCI) are described below.

Common to all, as to assay: NCI-60 one-dose screen, 48 h (100 = growth as untreated, 0 = no growth, -100 = all killed)
Holding throughout (settings): 10 µM unless noted

Test [1] deals with SR leukemia.
In test [2] the test system is RPMI-8226 leukemia.
Test [3] relates to OVCAR-8 ovarian.
Test [4] concerns OVCAR-5 ovarian.
Test [5] concerns OVCAR-4 ovarian.
Test [6] relates to SK-OV-3 ovarian.
The test system of test [7] is IGROV1 ovarian.
Test [8] relates to OVCAR-3 ovarian.
The test system of test [9] is HS 578T breast.
Test [10] deals with NCI/ADR-RES ovarian.

Molecules are shown by their SMILES. Where “and” joins values, the source holds several entries; their conditions need not be identical. Equal entries are not always repeated. Compounds without any hit were thinned out: in the full panel of roughly 83,000, 20% have a hit.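 96-well plates, one dose, 48 hours. Percent growth reported; active if below 10.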 Calls of active or inactive are those of the source.

As for `O=C1C(=O)c2ccccc2C(O)=C1CC=C(Cl)Cl`, the growth in test [1] was 43.4% (inactive) and 55.5% (inactive); in [2] it was 44.7% (inactive) and 41.7% (inactive); in test [3] it was 44.3% (inactive); in test [4], 35.3% (inactive) and 87.2% (inactive); in test [5], 83.9% (inactive) and 84.4% (inactive); in test [6] it was 73.9% (inactive) and 58.4% (inactive). Further, the growth in [7] is 42.7% (inactive); in test [8], 65.8% (inactive) and 67.1% (inactive); in test [9] it was 82.3% (inactive) and 87.2% (inactive); in [10] it was 57.6% (inactive) and 55.7% (inactive).
`Cc1cc(=NO)cc(C)n1O`: the growth in test [1] was 72.5% (inactive); in test [2] it was 103% (inactive); in [3], 111% (inactive); in test [4] it was 117% (inactive); in [5], 106% (inactive); in [6], 104% (inactive). For the same compound, the growth in test [7] was 114% (inactive); in [8], 104% (inactive); in [9], 103% (inactive); in test [10], 114% (inactive).
On to `CCCCCCCCCCCCCCCCC(=O)O`, for which the growth was 94.3% (inactive) in test [1]; 99.4% (inactive) in test [2]; 103% (inactive) in test [3]; 117% (inactive) in test [4]; 106% (inactive) in [5]; 116% (inactive) in test [6]. In addition, the growth was 107% (inactive) in test [7], 115% (inactive) in test [8], 100% (inactive) in [9] and 100% (inactive) in test [10].
Turning to `O=C1C=CC(n2cc(F)c(=O)[nH]c2=O)O1` (stereo not given), the growth in [1] was 13.1% (inactive); in test [2], 62% (inactive); in test [3] it was 62.3% (inactive); in [4], 128% (inactive); in [5] it was 74.9% (inactive); in test [6], 68.2% (inactive). Moreover, the growth in test [7] was 103% (inactive); in test [8] it was 57.5% (inactive); in test [9] it was 90.9% (inactive); in test [10], 85.1% (inactive).
Consider `CCNCc1ccccc1`, for which the growth in test [1] is 97.5% (inactive); in test [2], 119% (inactive); in test [3] it was 100% (inactive); in [4], 98.5% (inactive); in test [5] it was 114% (inactive); in [6] it was 97.5% (inactive). Also, the growth in test [7] was 106% (inactive); in test [8], 102% (inactive); in [9] it was 102% (inactive); in test [10], 102% (inactive).
For `NCCCCCC(=O)O`, the growth in test [1] was 108% (inactive) and 79.8% (inactive) and 111% (inactive); in test [2], 99.6% (inactive) and 94.5% (inactive); in [3], 103% (inactive) [middle of 4 runs]; in test [4] it was 98.2% (inactive) [middle of 4 runs]; in [5] it was 116% (inactive) and 103% (inactive); in test [6], 103% (inactive) [middle of 4 runs]. The growth is 116% (inactive) and 101% (inactive) in test [7]; 110% (inactive) [middle of 4 runs] in [9]; 109% (inactive) [middle of 4 runs] in test [10].
Take `Cc1cc(Cl)nc(Nc2ccccc2)n1`: the growth in test [2] is 117% (inactive); in test [3], 102% (inactive); in [4], 103% (inactive); in [5], 100% (inactive); in [6] it was 102% (inactive); in test [7] it was 100% (inactive). In addition, the growth in [8] is 95.5% (inactive); in [9], 99.6% (inactive).
For the compound `NCCSSC/C=C\CSSCCN`, the growth in test [1] was 107% (inactive); in test [2], 94.9% (inactive); in test [3], 97% (inactive); in test [4], 121% (inactive); in [5], 103% (inactive); in test [6], 99.8% (inactive). The growth in test [7] was 115% (inactive); in test [8], 109% (inactive); in test [9], 93% (inactive); in test [10], 107% (inactive).
Consider `Cc1cccc(Cl)c1N`, for which the growth was 120% (inactive) in test [2]; 96.1% (inactive) in [3]; 110% (inactive) in test [4]; 117% (inactive) in test [5]; 113% (inactive) in [6]; 153% (inactive) in test [7]. The growth in test [8] is 117% (inactive); in [9] it was 87.6% (inactive).
As for `CCOC(C)=N`, the growth is 87.4% (inactive) in [1]; 92.7% (inactive) in [2]; 109% (inactive) in [3]; 102% (inactive) in [4]; 100% (inactive) in test [5]; 97% (inactive) in test [6]. Moreover, the growth in test [7] was 151% (inactive); in test [8] it was 110% (inactive); in [9], 150% (inactive); in test [10], 109% (inactive).
`Cc1ccc(N)cc1S(=O)(=O)O`: the growth was 89.6% (inactive) and 90.4% (inactive) in test [1]; 103% (inactive) and 102% (inactive) in test [2]; 108% (inactive) and 100% (inactive) in test [3]; 108% (inactive) and 125% (inactive) in [4]; 104% (inactive) in [5]; 106% (inactive) and 116% (inactive) in test [6]. Moreover, the growth in test [7] is 109% (inactive) and 113% (inactive); in test [8], 108% (inactive) and 117% (inactive); in test [9], 100% (inactive) and 94.9% (inactive); in test [10], 106% (inactive) and 113% (inactive).
Take `Cc1cc(NC(=O)NC(=O)c2ccccc2N(C)C)ccc1Oc1ncc(Br)cn1`: the growth in test [1] is 11.9% (inactive) and 22.4% (inactive); in [2], -9.68% (active) and 20.4% (inactive); in [3], 51.9% (inactive); in test [4] it was 34.1% (inactive) and 78.5% (inactive); in [5], 15.8% (inactive) and 48.7% (inactive); in [6] it was 45% (inactive) and 59.9% (inactive). The growth in test [7] is -12% (active) and 54.7% (inactive); in test [8], 0.0582% (active) and 16.2% (inactive); in test [9], 23.8% (inactive) and 40% (inactive); in test [10], 5.74% (active) and 23.3% (inactive).
